Our source for the log2 fold change values is the supplement of paper PMC10849652.

The full data set covers some 7,900 targets. This sample favours those with a hit. About 0.6% of all pairs of compound and target were hits. Unmarked numbers belong to inactive results.

Chain of UniProt O75822 (O75822 whole entry, looked up): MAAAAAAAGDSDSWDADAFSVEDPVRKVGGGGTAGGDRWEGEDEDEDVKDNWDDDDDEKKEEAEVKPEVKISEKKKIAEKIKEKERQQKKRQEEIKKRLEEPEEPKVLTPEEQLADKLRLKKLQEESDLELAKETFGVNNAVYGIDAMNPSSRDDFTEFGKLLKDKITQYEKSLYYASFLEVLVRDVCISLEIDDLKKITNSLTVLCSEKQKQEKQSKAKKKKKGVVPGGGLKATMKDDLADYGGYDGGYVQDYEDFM
Chain of UniProt Q9BU89 (Q9BU89 whole entry, looked up): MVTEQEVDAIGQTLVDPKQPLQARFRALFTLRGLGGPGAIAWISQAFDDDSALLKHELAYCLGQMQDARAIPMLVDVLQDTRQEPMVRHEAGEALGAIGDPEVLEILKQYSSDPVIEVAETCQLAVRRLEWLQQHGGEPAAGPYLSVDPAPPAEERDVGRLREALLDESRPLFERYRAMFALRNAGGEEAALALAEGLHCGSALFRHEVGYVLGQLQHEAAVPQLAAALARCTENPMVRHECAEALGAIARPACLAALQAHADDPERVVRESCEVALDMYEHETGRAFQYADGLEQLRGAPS
Chain of UniProt Q8TCE6 (Q8TCE6 whole entry, looked up): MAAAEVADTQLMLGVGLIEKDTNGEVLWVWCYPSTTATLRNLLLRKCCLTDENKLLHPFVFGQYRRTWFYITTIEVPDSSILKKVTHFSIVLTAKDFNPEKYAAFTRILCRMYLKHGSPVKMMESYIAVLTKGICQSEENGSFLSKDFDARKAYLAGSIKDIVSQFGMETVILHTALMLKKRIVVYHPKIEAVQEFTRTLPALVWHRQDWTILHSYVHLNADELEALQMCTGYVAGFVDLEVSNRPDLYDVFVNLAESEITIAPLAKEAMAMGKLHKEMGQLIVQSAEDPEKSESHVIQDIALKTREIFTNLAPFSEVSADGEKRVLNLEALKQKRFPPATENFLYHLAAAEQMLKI
Chain of UniProt Q96GQ7 (Q96GQ7 whole entry, looked up): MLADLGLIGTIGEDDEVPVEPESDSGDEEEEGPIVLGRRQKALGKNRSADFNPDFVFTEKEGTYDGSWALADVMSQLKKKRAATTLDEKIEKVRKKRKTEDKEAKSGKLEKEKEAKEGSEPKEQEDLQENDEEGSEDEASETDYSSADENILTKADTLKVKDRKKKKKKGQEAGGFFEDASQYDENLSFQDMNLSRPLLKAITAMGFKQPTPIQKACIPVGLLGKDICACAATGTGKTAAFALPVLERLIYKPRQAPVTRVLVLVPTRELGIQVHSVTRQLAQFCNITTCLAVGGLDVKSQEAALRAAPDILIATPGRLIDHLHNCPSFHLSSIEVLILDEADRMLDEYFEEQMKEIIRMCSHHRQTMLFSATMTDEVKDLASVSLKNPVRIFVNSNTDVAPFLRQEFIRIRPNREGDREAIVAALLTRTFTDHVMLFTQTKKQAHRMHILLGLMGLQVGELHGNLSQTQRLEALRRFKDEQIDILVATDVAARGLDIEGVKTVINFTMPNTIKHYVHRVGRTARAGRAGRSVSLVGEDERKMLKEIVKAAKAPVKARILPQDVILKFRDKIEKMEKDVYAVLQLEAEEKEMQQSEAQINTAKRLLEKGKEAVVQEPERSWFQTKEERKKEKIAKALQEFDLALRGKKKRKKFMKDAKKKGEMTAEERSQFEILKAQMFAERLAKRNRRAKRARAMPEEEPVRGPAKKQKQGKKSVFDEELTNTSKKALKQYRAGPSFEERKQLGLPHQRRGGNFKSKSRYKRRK
Chain of UniProt Q96G46 (Q96G46 whole entry, looked up): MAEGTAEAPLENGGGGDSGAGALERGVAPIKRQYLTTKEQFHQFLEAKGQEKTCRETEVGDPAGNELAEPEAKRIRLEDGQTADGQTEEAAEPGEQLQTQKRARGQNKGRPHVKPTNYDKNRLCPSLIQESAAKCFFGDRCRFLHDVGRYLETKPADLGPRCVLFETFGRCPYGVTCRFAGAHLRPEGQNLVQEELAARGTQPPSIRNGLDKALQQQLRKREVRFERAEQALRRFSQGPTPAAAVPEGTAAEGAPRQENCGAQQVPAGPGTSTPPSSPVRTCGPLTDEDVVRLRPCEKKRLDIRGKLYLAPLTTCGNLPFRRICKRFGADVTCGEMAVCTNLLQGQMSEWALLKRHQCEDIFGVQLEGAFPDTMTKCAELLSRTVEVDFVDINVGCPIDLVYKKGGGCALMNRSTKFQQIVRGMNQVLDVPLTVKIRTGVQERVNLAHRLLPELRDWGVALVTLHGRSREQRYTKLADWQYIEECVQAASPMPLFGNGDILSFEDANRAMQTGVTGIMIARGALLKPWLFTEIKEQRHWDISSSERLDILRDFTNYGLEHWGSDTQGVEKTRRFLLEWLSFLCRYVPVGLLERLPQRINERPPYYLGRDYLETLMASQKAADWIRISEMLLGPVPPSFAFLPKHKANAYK
Chain of UniProt Q8N5C7 (Q8N5C7 whole entry, looked up): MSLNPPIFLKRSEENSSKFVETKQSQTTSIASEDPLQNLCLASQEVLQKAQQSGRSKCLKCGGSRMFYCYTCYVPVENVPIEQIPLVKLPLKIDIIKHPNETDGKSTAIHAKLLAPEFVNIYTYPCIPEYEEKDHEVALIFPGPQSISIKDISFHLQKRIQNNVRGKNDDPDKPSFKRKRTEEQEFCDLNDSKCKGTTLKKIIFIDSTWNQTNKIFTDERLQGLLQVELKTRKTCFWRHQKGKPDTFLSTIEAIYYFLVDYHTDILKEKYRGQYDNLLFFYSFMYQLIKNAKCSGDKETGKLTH
Chain of UniProt P50570 (P50570 whole entry, looked up): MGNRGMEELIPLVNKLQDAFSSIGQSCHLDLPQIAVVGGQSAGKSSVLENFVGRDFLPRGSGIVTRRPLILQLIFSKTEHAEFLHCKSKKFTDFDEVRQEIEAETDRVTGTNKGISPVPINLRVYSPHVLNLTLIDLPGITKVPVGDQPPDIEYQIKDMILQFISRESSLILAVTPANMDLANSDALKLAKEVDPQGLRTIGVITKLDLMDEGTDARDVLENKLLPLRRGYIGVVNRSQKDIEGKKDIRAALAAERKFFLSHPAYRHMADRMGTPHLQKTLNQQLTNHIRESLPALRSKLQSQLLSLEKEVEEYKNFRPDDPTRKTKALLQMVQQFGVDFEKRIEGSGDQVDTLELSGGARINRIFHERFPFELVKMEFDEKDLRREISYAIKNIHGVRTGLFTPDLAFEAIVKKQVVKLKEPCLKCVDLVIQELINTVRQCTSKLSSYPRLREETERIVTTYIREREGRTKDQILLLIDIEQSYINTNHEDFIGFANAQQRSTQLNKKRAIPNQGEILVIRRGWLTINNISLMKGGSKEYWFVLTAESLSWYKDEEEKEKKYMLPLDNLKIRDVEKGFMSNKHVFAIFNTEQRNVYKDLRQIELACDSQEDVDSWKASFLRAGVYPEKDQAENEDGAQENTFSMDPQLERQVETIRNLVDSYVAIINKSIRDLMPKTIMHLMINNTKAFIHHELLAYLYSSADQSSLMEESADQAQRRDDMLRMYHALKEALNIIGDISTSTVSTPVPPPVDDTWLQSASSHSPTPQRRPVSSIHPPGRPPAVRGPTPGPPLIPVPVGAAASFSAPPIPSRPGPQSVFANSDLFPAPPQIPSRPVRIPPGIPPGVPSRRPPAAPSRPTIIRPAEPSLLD
Chain of UniProt Q6P1L5 (Q6P1L5 whole entry, looked up): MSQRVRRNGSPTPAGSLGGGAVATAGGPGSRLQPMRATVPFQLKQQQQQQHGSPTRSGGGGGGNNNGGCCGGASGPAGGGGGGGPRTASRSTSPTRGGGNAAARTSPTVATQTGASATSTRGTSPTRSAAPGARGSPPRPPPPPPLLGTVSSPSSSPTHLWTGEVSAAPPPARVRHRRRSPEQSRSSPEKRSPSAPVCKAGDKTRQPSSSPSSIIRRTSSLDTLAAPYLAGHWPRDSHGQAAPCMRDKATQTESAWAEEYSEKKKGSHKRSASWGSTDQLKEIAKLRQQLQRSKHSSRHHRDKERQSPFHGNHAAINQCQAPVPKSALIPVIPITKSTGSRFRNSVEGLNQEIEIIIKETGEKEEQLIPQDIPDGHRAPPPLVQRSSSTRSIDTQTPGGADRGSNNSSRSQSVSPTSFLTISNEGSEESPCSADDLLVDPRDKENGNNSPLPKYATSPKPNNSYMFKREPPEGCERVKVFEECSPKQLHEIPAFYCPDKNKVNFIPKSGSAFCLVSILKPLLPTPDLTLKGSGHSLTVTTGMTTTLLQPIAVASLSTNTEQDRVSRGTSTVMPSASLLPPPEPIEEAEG
Chain of UniProt P60842 (P60842 whole entry, looked up): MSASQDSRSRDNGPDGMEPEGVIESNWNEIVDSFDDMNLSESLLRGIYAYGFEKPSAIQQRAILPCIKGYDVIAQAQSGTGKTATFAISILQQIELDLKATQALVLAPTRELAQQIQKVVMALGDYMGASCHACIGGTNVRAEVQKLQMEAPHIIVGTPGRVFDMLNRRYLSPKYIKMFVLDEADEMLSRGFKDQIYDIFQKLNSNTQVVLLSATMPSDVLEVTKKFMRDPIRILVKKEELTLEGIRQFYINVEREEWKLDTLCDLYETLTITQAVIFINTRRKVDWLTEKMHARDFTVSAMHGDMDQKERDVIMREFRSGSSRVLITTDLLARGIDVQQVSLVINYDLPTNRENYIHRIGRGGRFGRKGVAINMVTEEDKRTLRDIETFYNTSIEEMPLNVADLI
Chain of UniProt Q96GG9 (Q96GG9 whole entry, looked up): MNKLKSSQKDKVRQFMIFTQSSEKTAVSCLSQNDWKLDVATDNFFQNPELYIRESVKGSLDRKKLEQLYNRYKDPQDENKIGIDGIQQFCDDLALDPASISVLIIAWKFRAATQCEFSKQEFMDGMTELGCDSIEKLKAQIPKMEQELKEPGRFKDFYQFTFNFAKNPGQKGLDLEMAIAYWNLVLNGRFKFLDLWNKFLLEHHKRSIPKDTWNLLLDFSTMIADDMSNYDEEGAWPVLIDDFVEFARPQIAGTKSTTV
Chain of UniProt Q8N8J7 (Q8N8J7 whole entry, looked up): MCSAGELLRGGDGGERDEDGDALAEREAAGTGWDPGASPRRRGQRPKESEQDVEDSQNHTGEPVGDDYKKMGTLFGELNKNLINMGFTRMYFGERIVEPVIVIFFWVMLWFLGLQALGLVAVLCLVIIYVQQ

Compound in the first assay: C1=CC=C(C=C1)C2=NC(=C(N2)C3=CC=NC=C3)C4=CC(=C(C=C4)Cl)O
The assay is described as follows: log2 fold change, soluble protein after heating vs DMSO (PISA); higher = thermal stabilisation; K562 cells, 10 uM, 30 min; active = over 0.2 and 3.5 SD of the protein, either way, in both replicates (recomputed). In a few lines:
(§1)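 K562 cells (2×10^6 cells/mL) were treated with 10 μM compound for 30 min, and aliquots were heated for 3 min over 48°C-58°C. Pooled aliquots were extracted in PBS with 0.5% NP-40 at 4°C, and the supernatant after 21,000xg for 90 min was measured by TMTpro 16plex LC-MS/MS with channel sums equalised. Reported thermal stability, relative to control samples and from duplicates, is a log2 fold change.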
Turning to DCUN1D1 (UniProt Q96GG9), the log2 fold change is 0.021.
For the target DCAF10 (UniProt Q5QP82), the log2 fold change was -0.077.
Same read-out and setting: to DENND10 (UniProt Q8TCE6) belongs 0.
With EIF2AK1 (UniProt Q9BQI3), the log2 fold change is -0.029.
The same measure, in the same setting: with FAM3A (UniProt P98173) the figure was 0.083.
For ELOVL5 isoform 2 (UniProt Q9NYP7), the log2 fold change was 0.068.
Still for that read-out and setting: with DHCR7 (UniProt Q9UBM7) the figure was 0.038.
The same measure, in the same setting: with EIF4G3 isoform 3 (UniProt O43432) the figure was -0.028; with EIF3J (UniProt O75822), 0.101.
Still for that read-out and setting: with E2F4 (UniProt Q16254) the figure was -0.064.
On to DOHH (UniProt Q9BU89), for which the log2 fold change was 0.064.
Same read-out and setting: to ERLIN2 (UniProt O94905) belongs 0.021.
Same read-out and setting: with EEF1A1 (UniProt P68104) the figure was 0.195; with EHBP1L1 (UniProt Q8N3D4), -0.013; with EXOC8 (UniProt Q8IYI6), -0.012.
Still for that read-out and setting: to DYNC1I2 isoform 2 (UniProt Q13409) belongs 0.17.
As for DTWD1 (UniProt Q8N5C7), the log2 fold change is -0.039.
Same read-out and setting: with DOLPP1 (UniProt Q86YN1) the figure was 0.17; with ERCC6 (UniProt Q03468), -0.052; with CUX1 isoform 3 (UniProt P39880), -0.074.
The same measure, in the same setting: to DUS3L (UniProt Q96G46) belongs 0.042; to EIF2S3 (UniProt P41091), -0.037; to EGR1 (UniProt P18146), -0.28.
On the same count and under the same terms, with DDX27 (UniProt Q96GQ7) the figure was -0.039; with EED, A0A5F9ZI63, -0.036; with ELF1 (UniProt P32519), 0.082.
Regarding DNM2 (UniProt P50570), the log2 fold change is 0.019.
The same measure, in the same setting: with EXOSC10 (UniProt Q01780) the figure was -0.444.
On the same count and under the same terms, with FAM117B (UniProt Q6P1L5) the figure was 0.151; with DBN1 isoform 3 (UniProt Q16643), 0.021.
For EIF4A1 (UniProt P60842), the log2 fold change is 0.007.
Same read-out and setting: with FAM241A (UniProt Q8N8J7) the figure was -0.014.

Compound in the next assay: C1=CC=C2C(=C1)C3=NNC4=CC=CC(=C43)C2=O
The description is as above. In a few lines: as §1
As to EIF2AK3 (UniProt Q9NZJ5), the log2 fold change was -0.016.
The same measure, in the same setting: to DCUN1D1 (UniProt Q96GG9) belongs -0.014; to EIF3J isoform 2 (UniProt O75822), -0.138.
As to DCAF10 (UniProt Q5QP82), the log2 fold change was -0.013.
Same read-out and setting: with DENND10 (UniProt Q8TCE6) the figure was -0.04; with EIF2AK1 (UniProt Q9BQI3), 0.021; with FAM3A (UniProt P98173), -0.05.
Still for that read-out and setting: to ELOVL5 isoform 2 (UniProt Q9NYP7) belongs -0.068; to DEGS1 (UniProt O15121), -0.096.
For DHCR7 (UniProt Q9UBM7), the log2 fold change was -0.003.
Consider EIF4G3 isoform 3 (UniProt O43432), for which the log2 fold change is 0.071.
Same read-out and setting: to EIF3J (UniProt O75822) belongs 0.021; to E2F4 (UniProt Q16254), -0.02; to DOHH (UniProt Q9BU89), 0.038.
The same measure, in the same setting: with ERLIN2 (UniProt O94905) the figure was -0.054.
The same measure, in the same setting: with DPYSL2 (UniProt Q16555) the figure was 0.055; with ELAC1 (UniProt Q9H777), -0.021; with EEF1A1 (UniProt P68104), 0.135.
In the case of EHBP1L1 (UniProt Q8N3D4), the log2 fold change is -0.03.
The same measure, in the same setting: with EXOC8 (UniProt Q8IYI6) the figure was 0.001.
The same measure, in the same setting: with DYNC1I2 isoform 2 (UniProt Q13409) the figure was 0.057.
On the same count and under the same terms, with DTWD1 (UniProt Q8N5C7) the figure was 0.023.
For the target DOLPP1 (UniProt Q86YN1), the log2 fold change was 0.011.
Consider ERCC6 (UniProt Q03468), for which the log2 fold change is 0.003.
For CUX1 isoform 3 (UniProt P39880), the log2 fold change was 0.01.
Turning to ELOVL7 (UniProt A1L3X0), the log2 fold change was -0.162.
The same measure, in the same setting: with DUS3L (UniProt Q96G46) the figure was -0.001.
Still for that read-out and setting: to EIF2S3 (UniProt P41091) belongs 0.015; to EGR1 (UniProt P18146), -0.474; to DDX27 (UniProt Q96GQ7), 0.025.
On the same count and under the same terms, with EED, A0A5F9ZI63 the figure was -0.033; with ELF1 (UniProt P32519), -0.091; with EZH2 isoform 2 (UniProt Q15910), 0.054.
Take DNM2 (UniProt P50570): the log2 fold change was 0.033.
Still for that read-out and setting: to EXOSC10 (UniProt Q01780) belongs -0.055.
Turning to FAM117B (UniProt Q6P1L5), the log2 fold change is 0.099.
Still for that read-out and setting: to DBN1 isoform 3 (UniProt Q16643) belongs -0.029; to EIF4A1 (UniProt P60842), 0.035; to FAM241A (UniProt Q8N8J7), 0.012.
